Binding signal data for 1 sequence are collected here from publication PMC7862700, “An all-to-all approach to the identification of sequence-specific readers for epigenetic DNA modifications on cytosine”.

Holding throughout (test): DAPPL (digital affinity profiling via proximity ligation, sequencing); 10 mM Tris-HCl pH 7.5, 50 mM NaCl, 1 mM DTT, 4% glycerol, room temperature, 30 min; GST-TFs on glutathione beads, 16-mer random dsDNA library, 0.1% formaldehyde crosslink after washing; high values mean tight binding
The target of one test is T1, FEV (Homo sapiens, UniProt Q99581 1-238).
T1 sequence: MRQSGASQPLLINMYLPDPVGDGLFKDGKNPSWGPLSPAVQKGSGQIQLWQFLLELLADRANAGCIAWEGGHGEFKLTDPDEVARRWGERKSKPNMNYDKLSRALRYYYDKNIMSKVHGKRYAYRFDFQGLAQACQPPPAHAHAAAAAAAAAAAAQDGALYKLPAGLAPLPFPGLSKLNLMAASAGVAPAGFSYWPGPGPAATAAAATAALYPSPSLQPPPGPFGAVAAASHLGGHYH
Conditions: protein: recombinant; tags: N-terminal GST; dsDNA, one strand shown. Put shortly:
(§1)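 Human transcription factors were made in yeast as GST fusions, captured on glutathione beads and barcoded with DNA. With a tag-only sample included, the pool was incubated with 200 nmole of a random double-stranded 16-mer DNA library in Tris/NaCl/DTT/glycerol buffer at room temperature for 30 min, then crosslinked with 0.1% formaldehyde after washing, ligated by proximity, amplified and sequenced. For binding signal, each hexamer's read frequency for a factor is divided by its frequency for the tag-only sample.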

A further test concerns the target ETV5 (Homo sapiens, UniProt P41161 1-510). The conditions noted are these: protein: recombinant; tags: N-terminal GST; dsDNA, one strand shown. In short, it runs like this:
as §1

A further test has as its target HSF1 (Homo sapiens, UniProt Q00613 1-529). Conditions: protein: recombinant; tags: N-terminal GST; chain copies: 3; dsDNA, one strand shown. In short, it runs like this: as §1
In another test the target is T2, SPIC (Homo sapiens, UniProt Q8N5J4 1-248).
T2 sequence: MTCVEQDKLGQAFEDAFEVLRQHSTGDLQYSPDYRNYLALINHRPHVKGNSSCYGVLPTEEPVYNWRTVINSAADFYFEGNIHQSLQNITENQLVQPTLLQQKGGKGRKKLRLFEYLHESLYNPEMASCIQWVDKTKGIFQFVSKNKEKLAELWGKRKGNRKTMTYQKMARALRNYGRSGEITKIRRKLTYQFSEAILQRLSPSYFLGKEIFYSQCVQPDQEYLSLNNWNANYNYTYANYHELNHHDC
Conditions: protein: recombinant; tags: N-terminal GST; dsDNA, one strand shown. Put shortly: as §1

The next test addresses ELF4 (Homo sapiens, UniProt Q99607 1-663). The conditions noted are these: protein: recombinant; tags: N-terminal GST; dsDNA, one strand shown. Put shortly: as §1
Another test concerns the target T3, ELK4 (Homo sapiens, UniProt P28324-2 1-405).
T3 sequence: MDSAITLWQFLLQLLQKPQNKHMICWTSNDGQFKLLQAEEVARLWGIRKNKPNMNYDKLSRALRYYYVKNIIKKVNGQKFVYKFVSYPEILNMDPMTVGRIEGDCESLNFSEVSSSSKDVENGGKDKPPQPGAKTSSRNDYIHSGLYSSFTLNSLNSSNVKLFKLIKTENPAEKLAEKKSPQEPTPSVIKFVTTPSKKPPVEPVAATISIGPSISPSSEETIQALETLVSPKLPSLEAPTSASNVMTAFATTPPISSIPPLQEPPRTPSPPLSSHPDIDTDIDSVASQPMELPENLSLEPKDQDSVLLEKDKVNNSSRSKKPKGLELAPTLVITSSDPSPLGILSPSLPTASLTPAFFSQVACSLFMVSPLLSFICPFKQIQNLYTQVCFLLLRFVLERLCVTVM
Conditions: protein: recombinant; tags: N-terminal GST; dsDNA, one strand shown. In short, it runs like this: as §1

The target of a further test is T4, ETV2 (Homo sapiens, UniProt O00321 1-342).
T4 sequence: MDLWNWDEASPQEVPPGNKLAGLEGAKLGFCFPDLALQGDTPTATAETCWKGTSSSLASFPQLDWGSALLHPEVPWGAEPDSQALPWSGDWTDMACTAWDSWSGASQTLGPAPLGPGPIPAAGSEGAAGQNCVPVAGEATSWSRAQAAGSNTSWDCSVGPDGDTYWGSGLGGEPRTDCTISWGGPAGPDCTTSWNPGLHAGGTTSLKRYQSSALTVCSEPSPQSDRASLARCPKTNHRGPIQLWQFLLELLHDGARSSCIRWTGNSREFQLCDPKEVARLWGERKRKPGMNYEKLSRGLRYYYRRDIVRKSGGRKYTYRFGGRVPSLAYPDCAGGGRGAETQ
The conditions noted are these: protein: recombinant; tags: N-terminal GST; dsDNA, one strand shown. In short, it runs like this:
as §1

The next test concerns the target T5, ELF3 (Homo sapiens, UniProt P78545 1-371).
T5 sequence: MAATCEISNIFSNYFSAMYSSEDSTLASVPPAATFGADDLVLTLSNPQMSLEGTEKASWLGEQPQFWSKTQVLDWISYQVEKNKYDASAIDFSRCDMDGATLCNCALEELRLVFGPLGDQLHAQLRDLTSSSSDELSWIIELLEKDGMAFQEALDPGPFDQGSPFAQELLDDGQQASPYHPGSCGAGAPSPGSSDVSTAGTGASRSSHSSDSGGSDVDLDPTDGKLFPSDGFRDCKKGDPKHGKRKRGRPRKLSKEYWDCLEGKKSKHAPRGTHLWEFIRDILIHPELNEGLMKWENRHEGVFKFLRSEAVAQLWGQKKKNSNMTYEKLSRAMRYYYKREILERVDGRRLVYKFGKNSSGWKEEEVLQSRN
Conditions: protein: recombinant; tags: N-terminal GST; dsDNA, one strand shown. Put shortly:
as §1

Another test addresses CRX (Homo sapiens, UniProt O43186 1-299). The conditions noted are these: protein: recombinant; tags: N-terminal GST; dsDNA, one strand shown. In short, it runs like this: as §1
For another test, the target named is ETV1 (Homo sapiens, UniProt P50549 1-477). The conditions noted are these: protein: recombinant; tags: N-terminal GST; dsDNA, one strand shown. In short, it runs like this: as §1
ETV1, sequence (P50549 whole entry): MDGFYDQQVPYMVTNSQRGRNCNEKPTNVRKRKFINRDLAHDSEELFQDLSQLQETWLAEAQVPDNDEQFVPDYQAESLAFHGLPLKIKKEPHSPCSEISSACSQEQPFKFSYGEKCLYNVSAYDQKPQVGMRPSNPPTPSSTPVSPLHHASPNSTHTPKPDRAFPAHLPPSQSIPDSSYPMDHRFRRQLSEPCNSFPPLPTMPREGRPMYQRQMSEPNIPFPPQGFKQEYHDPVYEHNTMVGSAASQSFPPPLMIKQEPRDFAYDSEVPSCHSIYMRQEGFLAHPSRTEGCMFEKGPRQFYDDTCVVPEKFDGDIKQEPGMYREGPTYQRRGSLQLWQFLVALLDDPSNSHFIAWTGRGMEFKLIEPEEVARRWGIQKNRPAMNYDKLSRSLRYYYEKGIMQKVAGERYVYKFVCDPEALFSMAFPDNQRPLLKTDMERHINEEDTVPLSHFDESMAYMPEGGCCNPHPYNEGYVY
Another test deals with T6, ERF (Homo sapiens, UniProt P50548 1-548).
T6 sequence: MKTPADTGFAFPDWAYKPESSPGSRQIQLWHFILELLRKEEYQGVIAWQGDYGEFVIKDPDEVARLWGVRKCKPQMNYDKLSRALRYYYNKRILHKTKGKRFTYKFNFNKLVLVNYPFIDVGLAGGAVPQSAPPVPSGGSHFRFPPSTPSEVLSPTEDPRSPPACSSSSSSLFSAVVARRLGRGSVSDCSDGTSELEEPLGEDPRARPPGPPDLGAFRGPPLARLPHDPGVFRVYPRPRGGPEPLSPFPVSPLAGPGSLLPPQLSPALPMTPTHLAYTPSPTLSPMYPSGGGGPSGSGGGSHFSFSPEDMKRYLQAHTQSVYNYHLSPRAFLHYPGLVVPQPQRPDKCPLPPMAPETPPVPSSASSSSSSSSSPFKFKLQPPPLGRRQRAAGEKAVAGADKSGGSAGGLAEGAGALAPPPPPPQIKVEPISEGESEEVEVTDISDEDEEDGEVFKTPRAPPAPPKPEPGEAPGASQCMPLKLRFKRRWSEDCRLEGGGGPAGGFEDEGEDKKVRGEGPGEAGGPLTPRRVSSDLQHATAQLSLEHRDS
Conditions: protein: recombinant; tags: N-terminal GST; dsDNA, one strand shown. In short, it runs like this:
as §1

For another test, the target named is T7, ETV3L (Homo sapiens, UniProt Q6ZN32 1-361).
T7 sequence: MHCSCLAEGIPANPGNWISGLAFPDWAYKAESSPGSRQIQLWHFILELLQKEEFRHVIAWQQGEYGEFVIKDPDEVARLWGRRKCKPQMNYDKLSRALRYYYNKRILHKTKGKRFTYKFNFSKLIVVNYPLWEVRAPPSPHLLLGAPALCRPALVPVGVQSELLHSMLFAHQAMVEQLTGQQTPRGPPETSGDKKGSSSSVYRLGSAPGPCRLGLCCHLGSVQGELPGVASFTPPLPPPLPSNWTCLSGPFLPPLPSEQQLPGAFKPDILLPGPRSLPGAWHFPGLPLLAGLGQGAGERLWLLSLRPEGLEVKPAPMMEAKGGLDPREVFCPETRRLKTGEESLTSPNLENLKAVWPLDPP
The conditions noted are these: protein: recombinant; tags: N-terminal GST; dsDNA, one strand shown. In short, it runs like this:
as §1

The next test addresses T8, ETS2 (Homo sapiens, UniProt P15036 1-469).
T8 sequence: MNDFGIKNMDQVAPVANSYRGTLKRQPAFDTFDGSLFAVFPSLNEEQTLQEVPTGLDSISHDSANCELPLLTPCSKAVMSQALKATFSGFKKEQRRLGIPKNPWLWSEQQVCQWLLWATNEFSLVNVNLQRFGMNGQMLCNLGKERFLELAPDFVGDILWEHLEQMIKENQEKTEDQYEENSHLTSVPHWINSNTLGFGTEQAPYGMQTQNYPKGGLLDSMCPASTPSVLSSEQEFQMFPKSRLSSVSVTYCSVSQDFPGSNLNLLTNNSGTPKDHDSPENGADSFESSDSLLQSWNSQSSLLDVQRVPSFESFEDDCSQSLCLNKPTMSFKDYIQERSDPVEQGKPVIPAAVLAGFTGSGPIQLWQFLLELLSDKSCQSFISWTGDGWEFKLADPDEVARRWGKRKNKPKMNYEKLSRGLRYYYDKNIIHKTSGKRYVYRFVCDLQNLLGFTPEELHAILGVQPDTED
Conditions: protein: recombinant; tags: N-terminal GST; dsDNA, one strand shown. In short, it runs like this: as §1

The target in another test is T9, SPDEF (Homo sapiens, UniProt O95238 1-335).
T9 sequence: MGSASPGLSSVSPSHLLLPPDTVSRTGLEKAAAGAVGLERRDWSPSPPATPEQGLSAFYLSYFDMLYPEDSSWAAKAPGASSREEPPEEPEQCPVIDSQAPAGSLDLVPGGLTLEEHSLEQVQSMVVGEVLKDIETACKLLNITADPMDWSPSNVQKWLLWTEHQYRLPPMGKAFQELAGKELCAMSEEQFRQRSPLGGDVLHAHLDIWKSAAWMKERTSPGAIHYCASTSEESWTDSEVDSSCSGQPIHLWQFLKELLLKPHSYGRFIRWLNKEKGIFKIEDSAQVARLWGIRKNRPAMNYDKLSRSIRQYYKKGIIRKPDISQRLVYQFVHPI
The conditions noted are these: protein: recombinant; tags: N-terminal GST; dsDNA, one strand shown. In short, it runs like this: as §1

The target of another test is T10, ETV7 (Homo sapiens, UniProt Q9Y603 1-341).
T10 sequence: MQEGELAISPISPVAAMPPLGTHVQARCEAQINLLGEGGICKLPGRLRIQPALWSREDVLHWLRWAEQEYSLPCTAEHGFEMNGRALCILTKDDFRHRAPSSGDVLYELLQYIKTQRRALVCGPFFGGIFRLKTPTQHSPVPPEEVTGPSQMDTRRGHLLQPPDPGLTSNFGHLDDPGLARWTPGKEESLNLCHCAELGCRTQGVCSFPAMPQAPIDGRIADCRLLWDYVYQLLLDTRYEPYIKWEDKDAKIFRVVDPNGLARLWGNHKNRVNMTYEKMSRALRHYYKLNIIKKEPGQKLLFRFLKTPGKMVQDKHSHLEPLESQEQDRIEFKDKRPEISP
Conditions: protein: recombinant; tags: N-terminal GST; dsDNA, one strand shown. In short, it runs like this:
as §1

The next test concerns the target T11, ELF5 (Homo sapiens, UniProt Q9UKW6-2 1-255).
T11 sequence: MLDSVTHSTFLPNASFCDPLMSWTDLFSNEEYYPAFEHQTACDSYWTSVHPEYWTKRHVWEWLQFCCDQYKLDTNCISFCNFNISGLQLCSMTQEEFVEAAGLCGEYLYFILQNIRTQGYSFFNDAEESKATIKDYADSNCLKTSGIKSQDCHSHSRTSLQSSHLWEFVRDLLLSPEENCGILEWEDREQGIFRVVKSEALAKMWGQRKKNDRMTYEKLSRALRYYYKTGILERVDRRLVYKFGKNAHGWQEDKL
The conditions noted are these: protein: recombinant; tags: N-terminal GST; dsDNA, one strand shown. Put shortly: as §1

A further test deals with T12, ETV3 (Homo sapiens, UniProt P41162-2 1-143).
T12 sequence: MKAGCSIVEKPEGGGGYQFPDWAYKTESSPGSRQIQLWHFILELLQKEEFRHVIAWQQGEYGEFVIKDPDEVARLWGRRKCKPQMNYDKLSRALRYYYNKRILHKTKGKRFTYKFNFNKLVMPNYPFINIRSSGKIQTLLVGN
Conditions: protein: recombinant; tags: N-terminal GST; dsDNA, one strand shown. Put shortly:
as §1

Another test deals with ETV6 (Homo sapiens, UniProt P41212 1-452). Conditions: protein: recombinant; tags: N-terminal GST; dsDNA, one strand shown. Put shortly:
as §1

HSF1, sequence (Q00613 whole entry): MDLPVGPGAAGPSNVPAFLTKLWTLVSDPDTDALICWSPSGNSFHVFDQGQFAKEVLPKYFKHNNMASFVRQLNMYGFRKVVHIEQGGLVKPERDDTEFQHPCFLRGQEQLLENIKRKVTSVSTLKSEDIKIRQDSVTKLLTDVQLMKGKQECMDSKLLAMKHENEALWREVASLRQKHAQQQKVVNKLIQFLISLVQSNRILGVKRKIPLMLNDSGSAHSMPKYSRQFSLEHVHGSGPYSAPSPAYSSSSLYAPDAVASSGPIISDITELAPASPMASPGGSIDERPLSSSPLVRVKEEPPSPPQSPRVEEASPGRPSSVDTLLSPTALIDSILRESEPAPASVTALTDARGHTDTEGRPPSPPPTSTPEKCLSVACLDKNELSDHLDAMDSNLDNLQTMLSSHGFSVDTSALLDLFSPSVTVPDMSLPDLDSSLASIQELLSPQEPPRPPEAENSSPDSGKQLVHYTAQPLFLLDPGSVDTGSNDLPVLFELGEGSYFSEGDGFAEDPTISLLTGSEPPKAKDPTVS
ETV5, sequence (P41161 whole entry): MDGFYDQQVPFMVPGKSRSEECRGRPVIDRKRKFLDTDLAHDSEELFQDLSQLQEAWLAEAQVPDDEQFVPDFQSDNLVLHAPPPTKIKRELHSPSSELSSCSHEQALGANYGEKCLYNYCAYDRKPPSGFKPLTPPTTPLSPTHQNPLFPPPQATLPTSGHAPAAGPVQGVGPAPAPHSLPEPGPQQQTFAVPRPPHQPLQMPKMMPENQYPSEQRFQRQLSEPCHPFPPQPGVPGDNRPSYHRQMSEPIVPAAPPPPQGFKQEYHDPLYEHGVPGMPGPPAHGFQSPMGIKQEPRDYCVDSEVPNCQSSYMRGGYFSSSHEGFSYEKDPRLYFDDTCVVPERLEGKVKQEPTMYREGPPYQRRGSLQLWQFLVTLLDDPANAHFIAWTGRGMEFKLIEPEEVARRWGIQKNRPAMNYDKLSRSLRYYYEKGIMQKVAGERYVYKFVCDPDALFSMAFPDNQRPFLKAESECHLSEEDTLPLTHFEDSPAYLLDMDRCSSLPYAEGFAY
CRX, sequence (O43186 whole entry): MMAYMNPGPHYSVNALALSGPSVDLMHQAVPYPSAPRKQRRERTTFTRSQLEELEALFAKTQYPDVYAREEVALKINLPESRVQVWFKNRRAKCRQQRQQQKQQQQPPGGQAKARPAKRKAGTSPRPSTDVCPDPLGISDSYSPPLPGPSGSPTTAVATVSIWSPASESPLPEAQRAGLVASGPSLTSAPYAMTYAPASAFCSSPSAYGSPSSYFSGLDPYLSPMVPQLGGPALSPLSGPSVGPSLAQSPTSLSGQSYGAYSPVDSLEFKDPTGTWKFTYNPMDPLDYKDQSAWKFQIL
ELF4, sequence (Q99607 whole entry): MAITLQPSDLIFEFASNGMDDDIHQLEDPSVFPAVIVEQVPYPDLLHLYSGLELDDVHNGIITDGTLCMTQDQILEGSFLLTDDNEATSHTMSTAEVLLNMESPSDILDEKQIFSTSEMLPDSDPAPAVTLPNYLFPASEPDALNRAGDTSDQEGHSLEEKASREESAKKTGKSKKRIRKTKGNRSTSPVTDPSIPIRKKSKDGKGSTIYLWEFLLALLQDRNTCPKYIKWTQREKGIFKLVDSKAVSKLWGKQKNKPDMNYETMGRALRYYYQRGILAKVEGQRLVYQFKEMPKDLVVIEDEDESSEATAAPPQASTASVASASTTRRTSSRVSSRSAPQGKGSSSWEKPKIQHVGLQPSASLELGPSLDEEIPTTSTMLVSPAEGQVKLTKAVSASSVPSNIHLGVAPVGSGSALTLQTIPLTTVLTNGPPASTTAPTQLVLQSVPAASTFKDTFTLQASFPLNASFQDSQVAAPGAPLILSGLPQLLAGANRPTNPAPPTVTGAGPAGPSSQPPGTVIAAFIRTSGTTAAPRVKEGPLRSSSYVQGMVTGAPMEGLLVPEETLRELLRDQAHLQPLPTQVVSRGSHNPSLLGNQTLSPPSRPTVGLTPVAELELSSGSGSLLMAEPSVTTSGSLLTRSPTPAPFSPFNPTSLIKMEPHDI
ETV6, sequence (P41212 whole entry): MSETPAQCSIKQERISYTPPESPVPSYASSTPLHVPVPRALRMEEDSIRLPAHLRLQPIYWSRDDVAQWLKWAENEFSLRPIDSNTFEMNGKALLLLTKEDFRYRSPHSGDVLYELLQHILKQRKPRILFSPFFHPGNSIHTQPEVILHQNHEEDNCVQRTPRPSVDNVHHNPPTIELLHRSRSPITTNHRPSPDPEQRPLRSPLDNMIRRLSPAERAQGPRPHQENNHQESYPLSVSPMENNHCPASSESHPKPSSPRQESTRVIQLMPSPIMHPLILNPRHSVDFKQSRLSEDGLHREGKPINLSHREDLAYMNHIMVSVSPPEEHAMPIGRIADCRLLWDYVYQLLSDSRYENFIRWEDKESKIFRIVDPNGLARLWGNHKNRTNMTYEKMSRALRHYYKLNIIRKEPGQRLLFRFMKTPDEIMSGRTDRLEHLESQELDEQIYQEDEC

With ATTAAT, the binding signal was 1.16 fold enrichment (6-mer frequency, TF over GST control) with FEV; 1.26 fold enrichment (6-mer frequency, TF over GST control) in the test with ETV5; 2.47 fold enrichment (6-mer frequency, TF over GST control) in the test with HSF1; 1.18 fold enrichment (6-mer frequency, TF over GST control) with SPIC; 1.19 fold enrichment (6-mer frequency, TF over GST control) with ELF4; 1.23 fold enrichment (6-mer frequency, TF over GST control) with ELK4. In addition, the binding signal with ETV2 was 1.25 fold enrichment (6-mer frequency, TF over GST control); with ELF3, 1.05 fold enrichment (6-mer frequency, TF over GST control); in the test with CRX it was 3.95 fold enrichment (6-mer frequency, TF over GST control); in the test with ETV1, 1.25 fold enrichment (6-mer frequency, TF over GST control); with ERF, 1.25 fold enrichment (6-mer frequency, TF over GST control); with ETV3L it was 1.18 fold enrichment (6-mer frequency, TF over GST control). Moreover, the binding signal in the test with ETS2 was 1.27 fold enrichment (6-mer frequency, TF over GST control); with SPDEF, 1.23 fold enrichment (6-mer frequency, TF over GST control); with ETV7, 1.21 fold enrichment (6-mer frequency, TF over GST control); in the test with ELF5 it was 1.18 fold enrichment (6-mer frequency, TF over GST control); in the test with ETV3, 1.25 fold enrichment (6-mer frequency, TF over GST control); with ETV6, 1.3 fold enrichment (6-mer frequency, TF over GST control).
